Data: PubChem BioAssay AID492972 (The Scripps Research Institute Molecular Screening Center, 2010)
Among all 340,000 compounds or so, about 930 (0.27%) were called active. The list comes from a sample in which actives are over-represented; it also holds similar structures and randomly drawn compounds. Values without a mark were called inactive.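 Rule for the calls: active = inhibition above the screen-wide average of all tested compounds plus 3 SD (cut at about 25% in these data); inactive = the rest.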

The compounds below were run against Platelet-activating factor acetylhydrolase IB subunit alpha1 (Homo sapiens) (UniProt Q15102) (assay: PAFAH1B3 enzyme inhibitors, primary screen, biochemical, fluorescence polarization, human (AID 492972;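 note: 0% = enzyme with DMSO only and 100% = wells lacking PAFAH1B3 protein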)). Conditions: recombinant PAFAH1B3, FP-rhodamine probe, at 3.39 µM, hits give high values.
Chain of Platelet-activating factor acetylhydrolase IB subunit alpha1 (Homo sapiens) (Q15102 whole entry, looked up): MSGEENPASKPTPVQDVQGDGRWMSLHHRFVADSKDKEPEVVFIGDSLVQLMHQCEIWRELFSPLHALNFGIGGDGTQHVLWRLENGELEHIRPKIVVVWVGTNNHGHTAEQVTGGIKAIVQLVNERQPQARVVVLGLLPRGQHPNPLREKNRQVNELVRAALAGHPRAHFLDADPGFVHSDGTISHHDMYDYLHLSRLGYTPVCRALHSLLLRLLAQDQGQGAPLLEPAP

How did the inhibition turn out when CC(=O)Nc1ccc(S(=O)(=O)N2CCC(C(=O)N[C@@H](Cc3ccccc3)C(=O)O)CC2)cc1 was run?
The inhibition was -0.21%.

Which inhibition does the source give for O=C(COc1ccccc1)Nc1cc2c3c(c1)CC(=O)N3CCC2 here?
The inhibition was 3.19%.

With COc1ccc(C(=O)COC(=O)c2ccc([N+](=O)[O-])s2)cc1OC as the compound, how does the inhibition read?
The inhibition was 33.9% (active).

With CCOC(=O)c1c(C)[nH]c2c1-c1ccccc1C(=O)C2=O as the compound, how does the inhibition read?
Its inhibition is 58.3% (active).

COc1nc(Oc2ccc(=O)n(C)n2)nc(N(C)C)n1 was tested. Which inhibition did it give?
The inhibition was 4.35%.

How did the inhibition turn out when O=C1Nc2ccc([N+](=O)[O-])cc2C1=Nc1cccc(CO)c1 was run?
Its inhibition is 31.8% (active).

How did the inhibition turn out when CCOC(=O)Cc1ncccc1C(=O)Nc1ccc(OC(F)(F)F)cc1 was run?
Its inhibition is 4.95%.

Which inhibition does the source give for Cc1ccc(C)c(NC(=O)COC(=O)CSc2ccccc2)c1 here?
The inhibition was 1.73%.

With Cc1nc(CNS(=O)(=O)c2ccc(Oc3ccccc3)cc2)cs1 as the compound, how does the inhibition read?
The inhibition was 13.7%.

With O=C1C=C(NS(=O)(=O)c2ccccc2)C(=O)c2ccccc21 as the compound, how does the inhibition read?
The inhibition was 13.3%.

With N#Cc1c(-c2ccc(Cl)cc2)c2c([nH]c1=S)CCCC2 as the compound, how does the inhibition read?
The inhibition was 2.52%.

Which inhibition does the source give for CN(C)CCN=c1cc(-c2ccccc2)oc2ccc(Cl)cc12 here?
Its inhibition is 5.11%.

Which inhibition does the source give for COc1cccc(Cn2cc(/C=N/NC(=O)c3cc(O)cc(O)c3)c3ccccc32)c1 here?
The inhibition was 37.5% (active).

For Cn1c(Cc2cccs2)nnc1SCC(=O)Nc1ccccc1, which inhibition is on record?
Its inhibition is 10.8%.

For CCc1ccc(OCC(=O)NCC(c2ccc(Cl)cc2)N2CCCCC2)cc1 (stereo not given), which inhibition is on record?
The inhibition was 1.46%.

How did the inhibition turn out when O=C(Nc1ccc(CN2CCOCC2)cc1)c1cc(Cl)ccc1Cl was run?
The inhibition was 7.42%.

CN(C(=O)c1cccc(NC(=O)Cc2cccc(NC(=O)C3CCCN(C(=O)C4CC4)C3)c2)c1)C1CCC1 (stereo not given) was tested. Which inhibition did it give?
Its inhibition is 1.82%.

Which inhibition does the source give for CN(Cc1ccccc1)C(=O)C1CCCN(c2ncnc3c2nc2n3CCCCC2)C1 (stereo not given) here?
The inhibition was 3.41%.

How did the inhibition turn out when COc1ccc(-c2cc3n(n2)CCc2nc4ccccc4n2-3)cc1 was run?
The inhibition was 1.18%.

For CN1CCN(C(=O)c2cnn(-c3ccccc3)c2NC(=O)c2ccc([N+](=O)[O-])cc2)CC1, which inhibition is on record?
Its inhibition is 6.79%.

CC(=O)Nc1ccc(NC(=O)C2CCCN(S(=O)(=O)c3ccc(Cl)cc3)C2)cc1 (stereo not given) was tested. Which inhibition did it give?
Its inhibition is 4.7%.

C[n+]1cccc(C(=O)O)c1 was tested. Which inhibition did it give?
Its inhibition is 4.85%.

c1ccc(-c2c[nH]c(-c3ccccc3)c2)cc1 was tested. Which inhibition did it give?
Its inhibition is 3.23%.

How did the inhibition turn out when O=C(Cn1nc([N+](=O)[O-])nc1Br)NC1CCCCC1 was run?
The inhibition was 11%.

Which inhibition does the source give for Cn1ncc(Br)c1C(=O)NC1CCCC1 here?
Its inhibition is 4.81%.
